In all, about 52,000 compounds went through this assay and about 4,300 (8.3%) were called active. No stated cut-off is given here; in the data, active means survival mostly below about 52% (no sharp cut-off); inactive means mostly above about 56%. Only a selection was taken, and actives are over-represented in it overall.
Each compound was assayed on DeltatarO mutant (assay: growth inhibition of S. aureus wild type versus tarO mutant, primary screen, teichoic acid synthesis inhibitors, RN4220, OD600 (AID 463173)). Settings: OD600, 18 h, stronger effect = lower value, screened at 18.75 µg/mL (by protocol).

| Compound | survival |
| --- | --- |
| O=c1n(Cc2ccc(F)cc2)c2ccccc2c2nc(-c3ccccc3)nn12 | 86% (inactive) |
| COc1ccc(Cn2c(CCC(=O)NCc3ccc(Cl)cc3)nc3cccnc32)cc1 | 112% (inactive) |
| CCOC(=O)c1ccc(-c2ccc(/C=C(\C#N)C(=O)Nc3ccc(OCC)cc3)o2)cc1 | 60% (inactive) |
| COc1ccc(CCNC(=O)c2ccc(-n3c(C)cc4c3CCCC4)cc2)cc1OC | 74% (inactive) |
| COCCNc1nc(NCc2ccccc2OC)c2cnn(C)c2n1 | 69% (inactive) |
| Cc1ccc(CNC(=O)c2c(O)nc3ccccn3c2=O)cc1 | 89% (inactive) |
| COc1cc(NC(=O)N2CCC3(CC2)Nc2cc(F)ccc2-n2cccc23)cc(OC)c1OC | 105% (inactive) |
| COC(=O)CN1C(=O)CSc2ccc(S(=O)(=O)Nc3cccc(C)c3C)cc21 | 63% (inactive) |
| CNC(=O)c1ccc(Nc2nnc(-c3ccc(C)c(S(=O)(=O)N4CCOCC4)c3)c3ccccc23)cc1 | 61% (inactive) |
| COc1ccccc1CNC(=O)C1CCN(c2ncnc3c2nc2n3CCCCC2)CC1 | 94% (inactive) |
| Cc1ccc(CSc2ncc(Cl)c(C(=O)NCc3ccccc3)n2)cc1 | 79% (inactive) |
| CCc1ccc(NC(=O)C(=O)NCCc2sc(-c3ccc(OC)c(OC)c3)nc2C)cc1 | 78% (inactive) |
| Cc1ccc(N(CC(C)C)S(=O)(=O)c2nnc(NC(=O)C(C)C)s2)cc1 | 72% (inactive) |
| CCOc1ccccc1Nc1nc2ccccc2nc1NS(=O)(=O)c1ccc(Cl)cc1 | 79% (inactive) |
| NC1CCN(C(=O)NC2CCCCC2)CC1 | 89% (inactive) |
| CC(=O)Nc1nonc1-c1nnc(SCC(=O)Nc2cc(C)cc(C)c2)n1C | 52% (inactive) |
| Cc1ccc(N(CC(=O)NC(C)c2ccccc2)S(=O)(=O)c2c(C)noc2C)cc1 (stereo not given) | 74% (inactive) |
| CCOc1ccccc1NC(=O)Nc1nnc(N(C)Cc2ccccc2)s1 | 53% (active) |
| CCOC(=O)c1cnc2c(CC)cccc2c1NCCO | 95% (inactive) |
| Cc1ccc(-c2n[nH]c3c2C(c2cccc(O)c2)N(c2ccc(C(=O)O)cc2)C3=O)cc1 (stereo not given) | 86% (inactive) |
| CCOc1ccc(-n2c(SCC(=O)Nc3ccccc3OC)nc3c(oc4ccccc43)c2=O)cc1 | 69% (inactive) |
| COc1ccccc1N1CCN(C(=O)c2ccc3c(c2)CCN3S(=O)(=O)c2ccccc2)CC1 | 62% (inactive) |
| O=C(c1cn(CC(=O)N2CCOCC2)c2ccccc12)C1CC1 | 90% (inactive) |
| Cc1oc(-c2ccc(C(=O)N(C)Cc3ccccc3)cc2)nc1CN1CCc2ccccc21 | 119% (inactive) |

| Compound | survival |
| --- | --- |
| Cc1ccc(NC(=O)CSc2nc3c(oc4ccccc43)c(=O)n2-c2ccc(F)cc2)c(C)c1 | 67% (inactive) |
| CN(C)C(=O)c1ccc(S(=O)(=O)NCc2ccc(Cl)cc2)s1 | 119% (inactive) |
| CCS(=O)(=O)c1ncc(N(Cc2ccccc2)Cc2ccco2)c(C(=O)Nc2ccccc2C)n1 | 45% (active) |
| COc1cccc(OCCCn2c(-c3ccc(Cl)cc3)nc3ccccc3c2=O)c1 | 61% (inactive) |
| COc1cccc(N2CC(NC(=O)c3ccco3)CC2=O)c1 (stereo not given) | 37% (active) |
| COc1ccc(C(=O)NCc2ccc3c(c2)CCN3C(=O)c2ccncc2)cc1 | 88% (inactive) |
| N#CC(C#N)=Cc1ccc(-c2cccc(C(F)(F)F)c2)o1 | 114% (inactive) |
| COc1ccc(N2CC(NC(=O)C3CC3)CC2=O)cc1OC (stereo not given) | 73% (inactive) |
| N#Cc1c(-n2ncnc2-c2ccc(F)cc2)sc2c1CCCCC2 | -4% (active) |
| Cc1ccc(-c2c3c(=O)n(C)c(=O)n(C)c3cn2-c2cc(C)ccc2O)cc1 | 75% (inactive) |
| Cc1ccc(CCNC(=O)Cn2nc(-c3ccc(C)cc3)ccc2=O)cc1 | 0% (active) |
| O=c1[nH]nc(SC(F)(F)C(F)(F)C(F)(F)F)c(=O)[nH]1 | 37% (active) |
| O=C(NCCc1ccccc1)c1cc2sccc2n1Cc1ccc(F)cc1 | 72% (inactive) |
| Cc1cccc(N2CCN(S(=O)(=O)c3ccc(F)c(C(=O)Nc4cccc(Cl)c4C)c3)CC2C)c1 (stereo not given) | 85% (inactive) |
| Cc1cc(C)n(-c2nc3ccccc3nc2Nc2cc(C(=O)O)ccc2C)n1 | 42% (active) |
| CCOC(=O)N1CCC(NC(=O)c2cnn(-c3cccc(C)c3)c2-n2cccc2)CC1 | 85% (inactive) |
| CC(=O)N1CCC(N(Cc2ccco2)C(=O)Nc2ccc(C)c(Cl)c2)CC1 | 128% (inactive) |
| Cc1ccc(NC(=O)CSc2nc(-c3ccco3)cc(C(F)(F)F)n2)cc1 | 129% (inactive) |
| Cc1ccc2c(CNCc3cccc(Cl)c3)c(C(=O)O)n(Cc3ccc(F)cc3Cl)c2c1 | 70% (inactive) |
| Cc1cc(C)nc(-n2nc(C)c3c2N(Cc2ccccc2F)C(=O)CC3c2ccc(Cl)cc2)n1 (stereo not given) | 100% (inactive) |
| O=C(Nc1nnc(S(=O)(=O)N2CCOCC2)s1)c1ccccc1F | 86% (inactive) |
| COc1ccccc1OCC(=O)Nc1c(C(=O)c2ccc(C)cc2)oc2ccccc12 | 82% (inactive) |
| CCc1ccc2oc(-c3cccc(NC(=O)c4ccc(-c5cccc([N+](=O)[O-])c5)o4)c3)nc2c1 | 58% (inactive) |
| O=C(CN1C(=O)CC(c2ccco2)Sc2ccccc21)Nc1ccc(Br)cc1 (stereo not given) | 75% (inactive) |

| Compound | survival |
| --- | --- |
| CCOC(=O)C1CCCN(S(=O)(=O)c2ccc3c(c2)N(C)C(=O)CC(=O)N3C)C1 (stereo not given) | 106% (inactive) |
| Cc1coc2c(C)c3oc(=O)c(CC(=O)N4CCCCC4)c(C)c3cc12 | 79% (inactive) |
| COc1ccc(NC(=O)CCc2nnc3n(Cc4ccc(C)cc4)c(=O)c4ccccc4n23)cc1 | 59% (inactive) |
| Cc1ccc(NC(=O)c2c(C)nc3sc(C(=O)Nc4ccc(F)cc4)c(N)c3c2-c2ccc(C)o2)c(C)c1 | 60% (inactive) |
| COc1ccc(CNC(=O)CN2C(=O)COc3ccc(S(=O)(=O)Nc4ccccc4)cc32)cc1 | 66% (inactive) |
| COC(=O)c1c(NC(=O)Cc2coc3ccc(C)cc23)sc2c1CCC2 | 59% (inactive) |
| Cc1cccc(C)c1OCCSc1nc2ccccc2n1CC(=O)O | 83% (inactive) |
| COCC(=O)N1CCC(n2nnc3cc(F)ccc32)CC1 | 53% (inactive) |
| CC1CCC(Nc2nc3c(-c4ccc(Cl)cc4)nnn3c3ccccc23)CC1 (stereo not given) | 8% (active) |
| Cc1nn(C)cc1CN(C)C(=O)c1cc(-c2ccccc2)nc2ccc(Br)cc12 | 67% (inactive) |
| CCOc1ccc(Nc2nc3cc(Cl)c(Cl)cc3nc2-n2nc(C)cc2C)cc1 | 87% (inactive) |
| COc1ccc(-c2n[nH]c3c2C(c2ccc(Cl)cc2Cl)NC3=O)cc1 (stereo not given) | -12% (active) |
| COc1cc(C2c3c(oc4ccc(C)cc4c3=O)C(=O)N2Cc2ccccc2)ccc1O (stereo not given) | 113% (inactive) |
| CCOc1ccccc1NC(=O)c1cc(=O)c2ccc(C)cc2o1 | 44% (active) |
| COc1ccccc1C(=O)Nc1ccc(C(=O)OCc2cc(=O)n3c4c(sc3n2)CCCC4)cc1 | 37% (active) |
| CC1CCc2nc(NC(=O)COc3ccc(C(C)(C)C)cc3)sc2C1 (stereo not given) | 80% (inactive) |
| CCN(CC)S(=O)(=O)c1ccc(-c2nnc(SCC(=O)Nc3nc4ccccc4s3)o2)cc1 | 66% (inactive) |
| Cc1ccc(C)c(-c2[nH]c3c(c2-c2c(-n4cccc4)n(C)c(=O)[nH]c2=O)c(=O)[nH]c(=O)n3C)c1 | 59% (active) |
| O=C(Nc1ccc(F)c(Cl)c1)C1CCCN(S(=O)(=O)c2cccc3nsnc23)C1 (stereo not given) | 67% (inactive) |
| COc1ccc(CNC(=O)Nc2ccc3c(c2)N(C)C(=O)c2ccccc2S3)cc1 | 112% (inactive) |
| COc1cccc(-n2cc(C(=O)Nc3ccccc3C(N)=O)c3ccccc3c2=O)c1 | 67% (inactive) |
| COc1ccc(CNC(=O)CCC2N=C3c4ccccc4N=C(SCc4ccccc4F)N3C2=O)cc1 (stereo not given) | 37% (active) |
| Cc1ccc(CS(=O)(=O)c2ncc(Cl)c(C(=O)Nc3nnc(C(C)C)s3)n2)cc1 | 54% (inactive) |
| CCc1ccccc1NC(=O)Nc1c(C)n(C)n(-c2ccccc2)c1=O | 88% (inactive) |

| Compound | survival |
| --- | --- |
| O=C(Cn1cc(S(=O)(=O)N2CCCC2)c(S(=O)(=O)N2CCCC2)c1)Nc1cccc(F)c1 | 98% (inactive) |
| CCCOC(=O)c1c(NC(=O)C2c3ccccc3Oc3ccccc32)sc2c1CCC(C)C2 (stereo not given) | 82% (inactive) |
| COc1cc(C(=O)Nc2ccc3nn(-c4ccc(F)cc4)nc3c2)cc(OC)c1OC | 45% (active) |
| Cc1ccccc1C(=O)Nc1ccc(OCc2cc(=O)n3ccccc3n2)cc1 | 54% (inactive) |
| Cc1ccc(NC(=O)CCCn2c3ccccc3c(=O)c3cc(C)ccc32)c(Br)c1 | 38% (active) |
| COc1ccc(Cn2cc(C(=O)c3ccc(F)cc3)c(=O)c3cc4c(cc32)OCCO4)cc1 | 66% (inactive) |
| Cc1nnc2c(Nc3ccccc3I)nc3nonc3n12 | 77% (inactive) |
| CCOC(=O)C1CCN(c2c(C(=O)c3ccc(C)cc3)cnc3ccc(F)cc23)CC1 | 2% (active) |
| CCN1CCN(c2ncc3c(n2)CCN(Cc2ccc(Br)s2)C3)CC1 | 76% (inactive) |
| Cc1ccc(S(=O)(=O)Nc2nc3n(n2)C(c2ccc(F)cc2)C=C(c2ccccc2)N3)cc1 (stereo not given) | 29% (active) |
| CC(C)c1ccc(C2Sc3ccccc3NC3=C2C(=O)c2ccccc23)cc1 (stereo not given) | 85% (inactive) |
| Cc1ccc2[nH]c3c(=O)n(CC(=O)N(C)Cc4ccccc4)ncc3c2c1 | -1% (active) |
| Cc1ccccc1CSc1ncc(Cl)c(C(=O)Nc2nc3ccc(F)cc3s2)n1 | 100% (inactive) |
| COc1ccc(-c2cc(C(F)(F)F)nc(SCCC(=O)Nc3cccc(OC)c3)n2)cc1 | 69% (inactive) |
| CCC1CN(C(=O)N2CCC(C(=O)N3CCN(c4cc(C)ccc4C)CC3)CC2)c2ccccc2O1 (stereo not given) | 36% (active) |
| CCc1cccc(NC(=O)c2c(C)oc3nc(C)nc(N4CCCC4)c23)c1 | 103% (inactive) |
| COCCNC(=O)CCCn1c(SCc2ccccc2C)nc2c(sc3ccccc32)c1=O | 97% (inactive) |
| N#CC1=C(N)C(C#N)(C#N)C(c2ccccc2)C2CCCC=C12 (stereo not given) | 97% (inactive) |
| CS(=O)(=O)Nc1ccccc1C(=O)O | 81% (inactive) |
| O=C(C1CCN(S(=O)(=O)c2ccc(Br)s2)CC1)N1CCN(c2ccc(F)cc2)CC1 | 87% (inactive) |
| COc1ccc(N(CC(=O)Nc2cc(Cl)ccc2C)S(=O)(=O)c2c(C)noc2C)cc1 | 51% (inactive) |
| Cc1ccc(OCC(=O)Nc2nc(-c3ccc(Br)cc3)ns2)cc1C | 110% (inactive) |
| COc1ccc(-c2noc(-c3cccnc3NCc3ccco3)n2)cc1 | 98% (inactive) |

— PubChem BioAssay AID463173 (ICCB-Longwood Screening Facility, Harvard Medical School, 2010)
